In PubChem BioAssay (NCATS):
Records with an inconclusive call do not appear. Entries that show only a call come without a potency. Active and inactive are the calls of the source. Calls follow the shape of the dose curve; as a rule, active = well fitted curve in the direction sought with a large enough effect; inconclusive = small, poorly fitted or top-dose-only effect, or another doubt; inactive = no such curve, though single readings can be large; an effect the other way counts as inactive or inconclusive.
Potency is read from the fitted curve at half-maximal effect.

Test: qHTS for Inhibitors of Plasmodium falciparum (DD2) proliferation (AID 504314)
Details: P. falciparum Dd2 in erythrocytes, SYBR Green growth, 72 h; series mostly up to 1.12 µM
Method in brief: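 Infected RBCs, 0.3% parasitemia, 2.5% Hct; compound 72 h, 37C/5% CO2; lyse + SYBR Green I, RT overnight, dark; read ex485/em535; normalize to DMSO and artemisinin 0.29 uM.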
In the case of `CCCCC1=CC2=CC(=O)C(C)(OC(=O)CC)C(=O)C2=CN1Cc1ccc2c(c1)OCO2` (stereo not given), the Potency is reported as “inactive”. For `COC(=O)N1C2=C(c3ccccc3[C@@H]1CC(=O)Nc1ccc(Br)cc1)[C@@H]1C(=O)N(c3ccccc3)C(=O)[C@@H]1[C@H](C)C2`, the Potency was “inactive”. In the case of `CCCCCCCC1=Cc2ccccc2C(C(C(C)=O)C(=O)OC)N1C(=O)OC` (stereo not given), the Potency is reported as “inactive”. With `C=CCN1c2ccccc2[C@]23C[C@@H](C(=O)OC)N(C(=O)c4ccc(Br)cc4)C2=NC(C(=O)OC)=C(C(=O)OC)[C@H]13` the Potency was “inactive”. For `COC(=O)C1=C(C(=O)OC)[C@@H]2Nc3ccccc3[C@@]23C[C@@H](C(=O)OC)N(S(=O)(=O)c2ccc(OC)cc2)C3=N1`, the Potency was “inactive”. In the case of `C#CCCOC(=O)N1C2=NC(C(=O)OC)=C(C(=O)OC)[C@@H]3N(Cc4ccccc4)c4ccccc4[C@]23C[C@H]1C(=O)OC`, the Potency is reported as “inactive”. In the case of `COC(=O)C1=C(C(=O)OC)[C@@H]2N(C)c3ccc(OC)cc3[C@@]23C[C@@H](C(=O)OC)N(C(=O)CC(C)C)C3=N1`, the Potency is reported as “inactive”. With `CCCCCCC(=O)Cc1cc(OC)c(OC)cc1C=C(C(=O)OCC)C(=O)OCC` the Potency was “inactive”. With `COc1cccc(CC(=O)N2CCc3nc(-c4ccc(OC)cc4C)c4c(c3C2)CO[C@@H](c2ccccc2)C4)c1` the Potency was “inactive”. With `COC(=O)C1=C(C(=O)OC)[C@@H]2N(Cc3ccccc3)c3ccccc3[C@@]23C[C@@H](C(=O)OC)N(C(=O)CC(C)C)C3=N1` the Potency was “inactive”. In the case of `COC(=O)C1=C(C)N(Cc2ccccc2)C(=NCCc2cccnc2)NC1c1ccc(Br)cc1` (stereo not given), the Potency is reported as 1.5 µM (active). In the case of `COC(=O)C1=C(C(=O)OC)[C@@H]2N(C)c3ccc(OC)cc3[C@@]23C[C@@H](C(=O)OC)N(S(=O)(=O)c2ccc(C)cc2)C3=N1`, the Potency is reported as “inactive”. In the case of `CCN1C(=O)N(S(=O)(=O)c2ccc(C)cc2)[C@@H](c2ccccc2)C(C(=O)OC)=C1C`, the Potency is reported as “inactive”. In the case of `CC#CCN1c2ccccc2[C@]23C[C@@H](C(=O)OC)N(S(=O)(=O)c4ccc([N+](=O)[O-])cc4)C2=NC(C(=O)OC)=C(C(=O)OC)[C@H]13`, the Potency is reported as “inactive”. For `CC#CCN1c2ccccc2[C@]23C[C@@H](C(=O)OC)N(S(=O)(=O)c4ccc(C#N)cc4)C2=NC(C(=O)OC)=C(C(=O)OC)[C@H]13`, the Potency was “inactive”. For `C[C@H]1CC[C@H]2C(=O)N(Cc3ccccc3)C[C@H](O)CN2[C@H]1c1cccc(Br)c1`, the Potency was “inactive”. In the case of `COC(=O)N1C(/C=C/c2ccc3c(c2)OCO3)=Cc2ccccc2C1CC(C)=O` (stereo not given), the Potency is reported as “inactive”. With `COC(=O)CCC(=O)OC1(C)C(=O)C2=CN(C3CCCC3)C(c3ccc(OC)cc3)=CC2=C(Br)C1=O` (stereo not given) the Potency was “inactive”. With `COC(=O)C1=C(C(=O)OC)[C@@H]2N(C)c3ccc(OC)cc3[C@@]23C[C@@H](C(=O)OC)N(S(=O)(=O)c2ccc(C(F)(F)F)cc2)C3=N1` the Potency was “inactive”. With `CCCCS(=O)(=O)N1CCc2nc(-c3ccc(OC)cc3C)c3c(c2C1)CO[C@@H](c1ccccc1)C3` the Potency was “inactive”. For `COC(=O)CCC(=O)OC1(C)C(=O)C=C2C=C(C3CC3)N(c3cccc(C#N)c3)C=C2C1=O` (stereo not given), the Potency was “inactive”. With `CC1(OC(=O)C2CCCC2)C(=O)C=C2C=C(c3ccsc3)N(CCc3c[nH]c4ccccc34)C=C2C1=O` (stereo not given) the Potency was “inactive”. With `COC(=O)C1=C(C(=O)OC)[C@@H]2N(Cc3ccccc3)c3ccccc3[C@@]23C[C@@H](C(=O)OC)N(S(=O)(=O)c2cccs2)C3=N1` the Potency was “inactive”. With `COc1ccc(-c2nc3c(c4c2C[C@H](c2ccccc2)OC4)CN(C(=O)Cc2cccs2)CC3)c(C)c1` the Potency was “inactive”.

Test: qHTS for Inhibitors of Plasmodium falciparum (GB4) proliferation (AID 504315); also: nearly all actives have a fitted effect of over 50% in size
Details: P. falciparum GB4 in erythrocytes, SYBR Green DNA, 72 h; series mostly up to 6.7 µM
Method in brief: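 Erythrocytes infected with P. falciparum line (0.3% parasitemia, 2.5% hematocrit final) incubated with compounds 72 h at 37 °C, 5% CO2; SYBR Green lysis buffer added, fluorescence read next day. Normalized to 0.29 uM artemisinin and DMSO.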
In the case of `C=CCNC(=O)N1C2=NC(C(=O)OC)=C(C(=O)OC)[C@@H]3N(Cc4ccccc4)c4ccccc4[C@]23C[C@H]1C(=O)OC`, the Potency is reported as 1.9 µM (active). With `COC(=O)CCC(=O)OC1(C)C(=O)C=C2C=C(C3CC3)N(C(CO)CO)C=C2C1=O` (stereo not given) the Potency was “inactive”. With `COCC(=O)N1CCc2nc(COc3ccccc3)c3c(c2C1)CO[C@@H](C)C3` the Potency was “inactive”. For `COC(=O)C1=C(C(=O)OC)[C@@H]2N(Cc3ccccc3)c3ccccc3[C@@]23C[C@@H](C(=O)OC)N(S(=O)(=O)c2ccc(C#N)cc2)C3=N1`, the Potency was 2.13 µM (active). In the case of `C=CCOC(=O)C(C(C)=O)[C@@H](NC(=O)OC)c1cccc(C(F)(F)F)c1` (stereo not given in full), the Potency is reported as “inactive”. With `COC(=O)C1=C(C(=O)OC)[C@@H]2N(Cc3ccccc3)c3ccccc3[C@@]23C[C@@H](C(=O)OC)N(S(=O)(=O)c2ccc(C)cc2)C3=N1` the Potency was 1.69 µM (active). With `COC(=O)N1C2CC(=O)O[C@@H]3c4cc5c(cc4[C@]1(C)[C@@]3(Br)c1ccccc12)OCO5` the Potency was 1.51 µM (active). In the case of `COC(=O)C1=C(C(=O)OC)[C@@H]2N(Cc3ccccc3)c3ccccc3[C@@]23C[C@@H](C(=O)OC)N(S(=O)(=O)c2ccc(Br)cc2)C3=N1`, the Potency is reported as 1.35 µM (active). In the case of `COC(=O)CCCC1=CC2=C(c3ccccc3)C(=O)C(C)(OC(=O)C3CCCC3)C(=O)C2=CN1CC(C)C` (stereo not given), the Potency is reported as “inactive”. In the case of `CCOC(=O)CN1C(=O)N[C@@H](c2cccc(C(F)(F)F)c2)C(C(=O)OC)=C1C`, the Potency is reported as “inactive”. In the case of `CCOC(=O)CN1C(=O)N(CC)C(C)=C(C(=O)OC)[C@@H]1c1ccccc1`, the Potency is reported as “inactive”. In the case of `c1ccc(-c2nc(-c3cccc4ccccc34)c(Nc3ccc4ccccc4c3)o2)cc1`, the Potency is reported as 1.51 µM (active). With `COC(=O)C(C(=O)OC)[C@@H]1c2ccccc2[C@H]2C(=C[C@@H](C)[C@H]3C(=O)N(c4ccccc4)C(=O)[C@H]32)N1C(=O)OC` the Potency was “inactive”. In the case of `CCCCc1nc2c(c3c1C[C@H](C)OC3)CN(S(=O)(=O)c1ccc3c(c1)OCCN3C)CC2`, the Potency is reported as “inactive”. For `COC(=O)CCC(=O)OC1(C)C(=O)C2=CN(CCCCO)C(c3ccc(OC)cc3)=CC2=C(Br)C1=O` (stereo not given), the Potency was “inactive”. With `COC(=O)C1=C(C(=O)OC)[C@@H]2N(Cc3ccccc3)c3ccccc3[C@@]23C[C@@H](C(=O)OC)N(S(=O)(=O)c2ccc(C(F)(F)F)cc2)C3=N1` the Potency was 0.536 µM (active).
